# In PubChem BioAssay (NCATS):
# “And” between values parts separate entries of the source, which are not always exact repeats. Identical values can stand only once. Results filed as inconclusive are left out. A call without a number means that no potency is given here. Where a structure was tested more than once in an assay, its records may differ in their call. The source made the active and inactive calls. Unless noted, calls follow the shape of the dose curve; as a rule, active = well fitted curve in the direction sought with a large enough effect; inconclusive = small, poorly fitted or top-dose-only effect, or another doubt; inactive = no such curve, though single readings can be large; an effect the other way counts as inactive or inconclusive.
# Key:
# WaGa = test: qHTS assay to identify novel small-molecules to repurpose for Merkel cell carcinoma treatment (AID 1296009); conditions: MCC and control cell lines, CellTiter-Glo viability, 72 h; series mostly up to 46 µM; also: nearly all actives have a fitted effect of over 60% in size; also: potency is read from the fitted curve at half-maximal effect
# Summary of the method: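 After compound transfer in DMSO, plates were kept 72 hr at 37 degree celsius. Luminescent ATP signal from CellTiter-Glo served as viability measure, normalized against DMSO and no-cell controls.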
# C33A = test: Primary qHTS to identify gynecologic anti-cancer compounds using libraries of approved drugs and bioactive compounds (AID 1345084); conditions: Gynecologic cancer cell panel viability, ATPlite luminescence, 48 h; series mostly up to 57.5 µM; also: nearly all actives have a fitted effect of over 55% in size
# Summary of the method: (§1)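 Cytotoxicity screen measuring ATP content by luciferase luminescence. Each compound is applied at five concentrations for 48 h at 37 C with 5% CO2.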
# CAOV3 = test: as above; conditions: Gynecologic cancer cell panel viability, ATPlite luminescence, 48 h; series mostly up to 57.5 µM
# Summary of the method: as §1
# CASKI = test: as above; conditions: Gynecologic cancer cell panel viability, ATPlite luminescence, 48 h; series mostly up to 57.5 µM
# Summary of the method: as §1
# Es-2 = test: as above; conditions: Gynecologic cancer cell panel viability, ATPlite luminescence, 48 h; series mostly up to 57.5 µM
# Summary of the method: as §1
# HeLa = test: as above; conditions: Gynecologic cancer cell panel viability, ATPlite luminescence, 48 h; series mostly up to 57.5 µM
# Summary of the method: as §1
# JEG-3 = test: as above; conditions: Gynecologic cancer cell panel viability, ATPlite luminescence, 48 h; series mostly up to 57.5 µM
# Summary of the method: as §1
# OV90 = test: as above; conditions: Gynecologic cancer cell panel viability, ATPlite luminescence, 48 h; series mostly up to 57.5 µM
# Summary of the method: as §1
# PA-1 = test: as above; conditions: Gynecologic cancer cell panel viability, ATPlite luminescence, 48 h; series mostly up to 57.5 µM
# Summary of the method: as §1
# SKOV3 = test: as above; conditions: Gynecologic cancer cell panel viability, ATPlite luminescence, 48 h; series mostly up to 57.5 µM
# Summary of the method: as §1
# Tov-21-G = test: as above; conditions: Gynecologic cancer cell panel viability, ATPlite luminescence, 48 h; series mostly up to 57.5 µM
# Summary of the method: as §1
# Tov112D = test: as above; conditions: Gynecologic cancer cell panel viability, ATPlite luminescence, 48 h; series mostly up to 57.5 µM
# Summary of the method: as §1
# [1] = Drug repurposing screens with cells derived from glioblastoma tumor samples (AID 1345199); conditions: GBM patient neurospheres viability, ATP luminescence, 48 h; also: nearly all actives have a fitted effect of over 40% in size; also: potency is read from the fitted curve at half-maximal effect
# Summary of the method: (§2)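 Four patient lines of CD133+ GBM neurospheres were screened at several concentrations; hits were retested in those lines plus three slower-growing GBM lines, using 48-hour treatment and ATP-based viability.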
# astro = test: as above; conditions: viability, ATP luminescence, 48 h; series mostly up to 45.9 µM
# Summary of the method: as §2
# [2] = molecular target: Nuclear receptor subfamily 1 group I member 2 (Rattus norvegicus) (UniProt Q9R1A7); test: qHTS assay for small molecule activators of the rat pregnane X receptor (rPXR) signaling pathway (AID 651751; call rule not given here); conditions: rPXR reporter cells, luciferase (One-Glo), 24 h
# Nuclear receptor subfamily 1 group I member 2 (Rattus norvegicus), sequence (Q9R1A7 whole entry, looked up): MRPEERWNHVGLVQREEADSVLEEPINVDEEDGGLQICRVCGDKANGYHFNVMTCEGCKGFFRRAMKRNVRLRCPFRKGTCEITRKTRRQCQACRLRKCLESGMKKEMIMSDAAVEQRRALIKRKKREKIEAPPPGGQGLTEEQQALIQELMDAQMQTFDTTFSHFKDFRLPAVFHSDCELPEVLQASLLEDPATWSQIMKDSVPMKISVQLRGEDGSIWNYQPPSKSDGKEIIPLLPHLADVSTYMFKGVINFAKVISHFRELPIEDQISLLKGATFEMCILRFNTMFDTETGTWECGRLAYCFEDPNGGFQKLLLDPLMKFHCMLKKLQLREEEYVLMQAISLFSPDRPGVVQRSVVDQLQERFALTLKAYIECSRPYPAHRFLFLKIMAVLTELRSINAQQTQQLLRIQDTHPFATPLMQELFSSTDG
# [3] = qHTS assay for small molecule activators of the human pregnane X receptor (PXR) signaling pathway (AID 720659; call rule not given here)
# Hek293T = test: Primary qHTS to identify gynecologic anti-cancer compounds using libraries of approved drugs and bioactive compounds (AID 1345084); conditions: Gynecologic cancer cell panel viability, ATPlite luminescence, 48 h, control line for the selectivity index; series mostly up to 57.5 µM; also: nearly all actives have a fitted effect of over 55% in size
# Summary of the method: as §1
# [4] = at 45.9 µM (top of the series), tumour line B
# [5] = at 45.9 µM (top of the series), tumour line D
# [6] = at 46 µM (top of the series), tumour line A
# [7] = at 46.1 µM (top of the series), tumour line C
smiles,measurement,setting,value
O=c1[nH]cnc2[nH]ncc12,Potency,WaGa,inactive
same,Potency,C33A,inactive
same,Potency,CAOV3,inactive
same,Potency,CASKI,inactive
same,Potency,Es-2,inactive
same,Potency,HeLa,inactive
same,Potency,JEG-3,inactive
same,Potency,OV90,inactive
same,Potency,PA-1,inactive
same,Potency,SKOV3,inactive
same,Potency,Tov-21-G,inactive
same,Potency,Tov112D,inactive
same,"activity, negative = cell killing",[1]; [4],-5.74% (inactive)
same,"activity, negative = cell killing",[1]; [5],-0.0406% (inactive)
same,"activity, negative = cell killing",[1]; [6],-9.81% (inactive)
same,"activity, negative = cell killing",[1]; [7],7.88% (inactive)
same,Potency,astro,inactive
same,max response,[2],2.04% (inactive)
same,outcome,[3],inactive
COc1cc2nccc(Oc3ccc(NC(=O)NC4CC4)c(Cl)c3)c2cc1C(N)=O,Potency,WaGa,1.48 µM (active)
same,Potency,C33A,inactive
same,Potency,CAOV3,inactive
same,Potency,CASKI,inactive
same,Potency,Es-2,inactive
same,Potency,HeLa,inactive
same,Potency,Hek293T,inactive
same,Potency,JEG-3,inactive
same,Potency,OV90,inactive
same,Potency,PA-1,inactive
same,Potency,SKOV3,inactive
same,Potency,Tov-21-G,inactive
same,Potency,Tov112D,inactive
O=C(O)COCCN1CCN(C(c2ccccc2)c2ccc(Cl)cc2)CC1 (stereo not drawn),Potency,WaGa,inactive
same,Potency,C33A,inactive
same,Potency,CAOV3,inactive
same,Potency,CASKI,inactive
same,Potency,Es-2,inactive
same,Potency,HeLa,inactive
same,Potency,Hek293T,inactive
same,Potency,JEG-3,inactive
same,Potency,OV90,inactive
same,Potency,PA-1,inactive
same,Potency,SKOV3,inactive
same,Potency,Tov-21-G,inactive
same,Potency,Tov112D,inactive
same,"activity, negative = cell killing","[1]; at 20 µM (top of the series), tumour line C",-26.4% (inactive)
same,"activity, negative = cell killing","[1]; at 21.2 µM (top of the series), tumour line B",-3.42% (inactive)
same,"activity, negative = cell killing","[1]; at 21.2 µM (top of the series), tumour line D",-18.8% (inactive)
same,"activity, negative = cell killing","[1]; at 21.3 µM (top of the series), tumour line A",-26.6% (inactive)
same,Potency,astro,inactive
CC(=O)Oc1ccccc1C(=O)O,Potency,WaGa,inactive
same,Potency,C33A,inactive
same,Potency,CAOV3,inactive
same,Potency,CASKI,inactive
same,Potency,Es-2,inactive
same,Potency,HeLa,inactive
same,Potency,Hek293T,inactive
same,Potency,JEG-3,inactive
same,Potency,OV90,inactive
same,Potency,PA-1,inactive
same,Potency,SKOV3,inactive
same,Potency,Tov-21-G,inactive
same,Potency,Tov112D,inactive
same,"activity, negative = cell killing",[1]; [5],-4.86% (inactive)
same,"activity, negative = cell killing",[1]; [6],-15.2% (inactive)
same,"activity, negative = cell killing",[1]; [7],-19.2% (inactive)
same,Potency,astro,inactive
same,max response,[2],-0.967% (inactive) and 1.6% (inactive) and -0.848% (inactive)
same,outcome,[3],inactive
Cc1ccc(NC(=O)c2cccc(C(C)(C)C#N)c2)cc1Nc1ccc2ncn(C)c(=O)c2c1,Potency,WaGa,inactive
COc1ccc(CCN2CCN(CCCc3ccccc3)CC2)cc1OC,Potency,WaGa,inactive
same,Potency,C33A,inactive
same,Potency,CAOV3,inactive
same,Potency,CASKI,inactive
same,Potency,Es-2,inactive
same,Potency,HeLa,inactive
same,Potency,Hek293T,inactive
same,Potency,JEG-3,inactive
same,Potency,OV90,inactive
same,Potency,PA-1,inactive
same,Potency,SKOV3,inactive
same,Potency,Tov112D,inactive
CCc1ccc(CCOc2ccc(CC3SC(=O)NC3=O)cc2)nc1 (stereo not drawn),Potency,WaGa,inactive
same,Potency,C33A,inactive
same,Potency,CAOV3,inactive
same,Potency,CASKI,inactive
same,Potency,Es-2,inactive
same,Potency,HeLa,inactive
same,Potency,Hek293T,inactive
same,Potency,JEG-3,inactive
same,Potency,OV90,inactive
same,Potency,PA-1,inactive
same,Potency,SKOV3,inactive
same,Potency,Tov-21-G,inactive
same,Potency,Tov112D,inactive
same,"activity, negative = cell killing",[1]; [4],-10.3% (inactive)
same,"activity, negative = cell killing",[1]; [5],-17.6% (inactive)
Cc1cn[nH]c1,Potency,WaGa,inactive and 1.87 µM (active)
same,Potency,C33A,inactive
same,Potency,CAOV3,inactive
same,Potency,CASKI,inactive
same,Potency,Es-2,inactive
same,Potency,HeLa,inactive
same,Potency,Hek293T,inactive
same,Potency,JEG-3,inactive
same,Potency,OV90,inactive
same,Potency,PA-1,inactive
same,Potency,SKOV3,inactive
same,Potency,Tov-21-G,inactive
same,Potency,Tov112D,inactive
same,"activity, negative = cell killing",[1]; [4],0.573% (inactive)
same,"activity, negative = cell killing",[1]; [5],-5.07% (inactive)
same,"activity, negative = cell killing",[1]; [6],-17.3% (inactive)
same,"activity, negative = cell killing",[1]; [7],-3.17% (inactive)
same,Potency,astro,inactive
NCCc1ccc(O)c(O)c1,Potency,WaGa,11.9 µM (active)
same,Potency,C33A,inactive
same,Potency,CASKI,inactive
same,Potency,Es-2,inactive
same,Potency,HeLa,inactive
same,Potency,Hek293T,inactive
same,Potency,JEG-3,inactive
same,Potency,OV90,inactive
same,Potency,PA-1,inactive
same,Potency,Tov-21-G,inactive
same,Potency,Tov112D,inactive
same,"activity, negative = cell killing",[1]; [4],-2.97% (inactive)
same,"activity, negative = cell killing",[1]; [5],1.17% (inactive)
same,"activity, negative = cell killing",[1]; [6],-12.4% (inactive)
same,"activity, negative = cell killing",[1]; [7],13.2% (inactive)
same,Potency,astro,inactive
Cc1ccccc1C(OCCN(C)C)c1ccccc1 (stereo not drawn),Potency,WaGa,inactive
same,Potency,C33A,inactive
same,Potency,CASKI,inactive
same,Potency,Es-2,inactive
same,Potency,HeLa,inactive
same,Potency,Hek293T,inactive
same,Potency,JEG-3,inactive
same,Potency,PA-1,inactive
same,Potency,SKOV3,inactive
same,Potency,Tov-21-G,inactive
same,Potency,Tov112D,inactive
same,"activity, negative = cell killing",[1]; [5],-29.5% (inactive)
same,"activity, negative = cell killing",[1]; [7],0.923% (inactive) and -8.9% (inactive)
same,Potency,astro,inactive
same,max response,[2],4.25% (inactive)
NC(N)=NC(=O)c1nc(Cl)c(N)nc1N,Potency,WaGa,inactive and 29.9 µM (active)
same,Potency,C33A,inactive
same,Potency,CASKI,inactive
same,Potency,Es-2,inactive
same,Potency,HeLa,inactive
same,Potency,Hek293T,inactive
same,Potency,JEG-3,inactive
same,Potency,OV90,inactive
same,Potency,PA-1,inactive
same,Potency,SKOV3,inactive
same,Potency,Tov-21-G,inactive
same,Potency,Tov112D,inactive
same,"activity, negative = cell killing",[1]; [5],-15.1% (inactive)
same,"activity, negative = cell killing",[1]; [6],18.9% (inactive)
same,"activity, negative = cell killing",[1]; [7],-11.2% (inactive)
same,Potency,astro,inactive
same,outcome,[3],inactive
O=NN(CCCl)C(=O)NCCCl,Potency,WaGa,inactive
same,Potency,C33A,inactive
same,Potency,CASKI,inactive
same,Potency,Es-2,inactive
same,Potency,HeLa,inactive
same,Potency,JEG-3,inactive
same,Potency,OV90,inactive
same,Potency,PA-1,inactive
same,Potency,SKOV3,inactive
same,Potency,Tov-21-G,inactive
same,Potency,Tov112D,inactive
same,"activity, negative = cell killing",[1]; [4],-7.98% (inactive)
same,"activity, negative = cell killing",[1]; [5],-22.2% (inactive)
same,"activity, negative = cell killing",[1]; [6],-13.2% (inactive)
same,"activity, negative = cell killing",[1]; [7],-21% (inactive)
same,Potency,astro,inactive
same,max response,[2],-1.45% (inactive)
CNC[C@H](O)c1cccc(O)c1,Potency,WaGa,inactive
same,Potency,C33A,inactive
same,Potency,CASKI,inactive
same,Potency,Es-2,inactive
same,Potency,HeLa,inactive
same,Potency,Hek293T,inactive
same,Potency,JEG-3,inactive
same,Potency,OV90,inactive
same,Potency,PA-1,inactive
same,Potency,SKOV3,inactive
same,Potency,Tov-21-G,inactive
same,Potency,Tov112D,inactive
same,"activity, negative = cell killing",[1]; [4],-2.77% (inactive)
same,"activity, negative = cell killing",[1]; [5],6.94% (inactive)
same,"activity, negative = cell killing",[1]; [7],-5.24% (inactive)
same,Potency,astro,inactive
same,max response,[2],1.25% (inactive)
same,outcome,[3],inactive
CCOC(=O)C1=C[C@]2(CC)CCCN3CCc4c(n1c1ccccc41)[C@@H]32,Potency,WaGa,inactive
same,Potency,C33A,inactive
same,Potency,CASKI,inactive
same,Potency,Es-2,inactive
same,Potency,HeLa,inactive
same,Potency,Hek293T,inactive
same,Potency,JEG-3,inactive
same,Potency,OV90,inactive
same,Potency,PA-1,inactive
same,Potency,Tov-21-G,inactive
same,Potency,Tov112D,inactive
same,"activity, negative = cell killing",[1]; [4],-28.2% (inactive) and -25.8% (inactive)
same,Potency,[1]; tumour line A,4.47 µM (active)
same,Potency,[1]; tumour line D,10 µM (active)
same,Potency,astro,inactive
